KCNQ2 enhance: potentiators of rat KCNQ2 potassium channel; O88943; CHO-K1 KCNQ2, FluxOR thallium flux fluorescence; stronger effect = higher value; B-score at 10 µM; hit rate 0.54% among 310,000; AID 2239;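 active = fluorescence ratio B-score at least 3 SD of library B-scores, with initial fluorescence B-score within 3 of them, cut at about 5.3 in these data; same plate scores as AID 2156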;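 note: B-score of peak minus minimum over baseline fluorescence ratio after K+ and Tl+ stimulus; positive B-score means potentiation of KCNQ2 with more thallium influx and brighter signal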
KCNQ2 inh: inhibitors of rat KCNQ2 potassium channel; AID 2156; CHO-K1 KCNQ2, FluxOR thallium flux, 20 min; stronger effect = lower value; hit rate 1.1% among 310,000; B-score at 10 µM;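 active = fluorescence ratio B-score at most minus 3 library SDs, with starting brightness B-score within 2 library SDs, cut at about -5.5 in these data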
Kir21 conf inh: confirmation of mouse Kir2.1 potassium channel inhibitors | shares compounds with KCNQ2 enhance | Kir2.1-expressing cells, FluxOR thallium flux fluorescence; stronger effect = lower value | Tl flux remaining, % of negative control (stronger effect = lower value), % at 10 µM | hit rate 41% among 2,300 | AID 2032;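 active = Primary-screen hit whose thallium flux fell at least 3 control SD below untreated wells in both duplicates, with normal baseline fluorescence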;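 note: 0% = blank wells without stimulus and 100% = stimulated no-compound controls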
HEK293 ctr: alters thallium flux in parental HEK293 cells, Kir2.1 counter-screen. shares compounds with KCNQ2 enhance. FluxOR thallium flux fluorescence; 0% = unstimulated blank wells. FluxOR signal as % of negative control (100 = no effect), % at 10 µM. hit rate 19% among 2,300;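 active = dye signal at least 3 control SD above or below untreated wells in both duplicates, raw fluorescence within 3, either direction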;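 note: percent is based on the flux ratio of peak minus minimum fluorescence over baseline F0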
CHO-K1 ctr: alters thallium flux in parental CHO-K1 cells, KCNQ2 counter-screen | FluxOR thallium flux fluorescence; zero = vehicle mean+3SD, 100% = vehicle-minus-blank window | hit rate 43% among 1,200 | activity increase over 3SD of controls, % at 10 µM | shares compounds with KCNQ2 enhance;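 active = signal rise of at least 3 SD above the untreated control mean, in both duplicate wells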;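 note: counter screen of KCNQ2 potentiator hits so any rise reflects channel-independent effects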
KCNQ1 pot spec: human KCNQ1 counter-target activity of KCNQ2 potentiators; shares compounds with KCNQ2 enhance; CHO KCNQ1 stable, FluxOR thallium flux fluorescence; beyond 3SD, as % of vehicle-control signal; activation over 3SD threshold, % at 10 µM; hit rate 28% among 1,200; AID 2283;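 active = fluorescence ratio rise of at least 3 SD of vehicle wells above their mean, in both replicate wells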;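 note: 0% = vehicle mean plus 3 SD and 100% = vehicle minus unstimulated blank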
Target sequence (P51787 whole entry, looked up): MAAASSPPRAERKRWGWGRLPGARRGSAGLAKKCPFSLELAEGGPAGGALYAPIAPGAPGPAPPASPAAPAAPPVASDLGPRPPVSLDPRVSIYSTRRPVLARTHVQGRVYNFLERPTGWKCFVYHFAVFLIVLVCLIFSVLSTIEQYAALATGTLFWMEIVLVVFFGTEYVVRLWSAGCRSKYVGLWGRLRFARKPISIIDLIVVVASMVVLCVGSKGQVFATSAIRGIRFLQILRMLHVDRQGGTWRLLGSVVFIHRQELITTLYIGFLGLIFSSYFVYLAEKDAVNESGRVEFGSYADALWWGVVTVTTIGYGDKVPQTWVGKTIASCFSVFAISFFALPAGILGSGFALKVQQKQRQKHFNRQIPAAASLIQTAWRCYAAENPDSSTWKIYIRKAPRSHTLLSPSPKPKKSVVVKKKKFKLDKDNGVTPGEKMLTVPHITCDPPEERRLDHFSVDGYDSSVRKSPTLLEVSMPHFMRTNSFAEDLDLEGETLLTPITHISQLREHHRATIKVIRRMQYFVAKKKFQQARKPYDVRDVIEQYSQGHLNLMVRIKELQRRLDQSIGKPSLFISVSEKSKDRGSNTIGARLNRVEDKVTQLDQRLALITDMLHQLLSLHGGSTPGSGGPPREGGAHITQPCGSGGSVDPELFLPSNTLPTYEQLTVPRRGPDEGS
KCNQ2 pot confirm: rat KCNQ2 channel potentiator confirmation; shares compounds with KCNQ2 enhance; CHO-KCNQ2 cells, FluxOR thallium flux fluorescence; potentiation, less the hit threshold, % at 10 µM; hit rate 68% among 1,200; AID 2287;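 active = fluorescence ratio rising 3 SD or more over the vehicle control mean in both replicates, plus primary screen hit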;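 note: peak minus minimum thallium fluorescence divided by baseline after K/Tl stimulus; 0% = vehicle mean plus 3 SD and 100% = vehicle minus unstimulated blank difference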
Kir2-1 sel: selectivity of KCNQ2 potentiators: effect on mouse Kir2.1. shares compounds with KCNQ2 enhance. HEK293 Kir2.1, FluxOR thallium flux fluorescence. activity over 3SD threshold, % at 10 µM. hit rate 2% among 1,200. AID 2345;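 active = fluorescence ratio rise of at least 3 SD above the vehicle-control mean, seen in both replicates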;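 note: 0% = vehicle mean plus 3 SD and 100% = vehicle minus no-stimulus blank window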
KCNQ2 W236L MoA: KCNQ2 potentiators acting on retigabine-insensitive rat KCNQ2 W236L mutant; hit rate 10% among 940; shares compounds with KCNQ2 enhance; CHO KCNQ2-W236L, automated patch clamp current; AID 2558; current increase over 3SD of negative controls (%), stronger effect = higher value, % at 25 µM;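 active = current increase at least 3 SD of the untreated controls above them in both duplicate recordings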
The depositor's hits bear a star; i = inactive; . = no result given; ! = not active in a repeat. Rows were chosen to be rich in hits. Some 1.6% of all compounds tested hit in one or more screens of this group.

SMILES	KCNQ2 enhance	KCNQ2 inh	others
Cc1ccc(NCN2C(=O)C3C4CCC(C4)C3C2=O)cc1 (configuration not stated)	6.19*	i	Kir21 conf inh=i;HEK293 ctr=i;CHO-K1 ctr=-25.1;KCNQ1 pot spec=-34.8;KCNQ2 pot confirm=-18.6;Kir2-1 sel=-42.2
COc1cc(OC)c(NC(=O)c2sc3ncn(CC(=O)N4CCOCC4)c(=O)c3c2C)cc1Cl	.	i
O=C(NCC1COCCO1)c1cc(COc2ccc(F)cc2F)on1 (configuration not stated)	.	i
COc1ccc(CNCC(O)(c2ccc(F)cc2)c2ccc(F)cc2)cc1	.	i	Kir21 conf inh=i;HEK293 ctr=i
O=C(c1ccc(Cl)c(S(=O)(=O)N2CCCC2)c1)N1CCN(c2ccccn2)CC1	0.71	i
CC(Cc1ccccc1)N1C(=O)c2cccc([N+](=O)[O-])c2C1=O (configuration not stated)	.	i
COc1ccc(NC(=O)c2cccc(N3C(=O)C4CC=C(C)CC4C3=O)c2)c(OC)c1 (configuration not stated)	.	i
CC(CC(=O)N1CCN(c2ccccc2)CC1)S(=O)(=O)c1ccc2c(c1)NC(=O)CO2 (configuration not stated)	1.47	i
CCCCn1nnc(NC(=O)CC23CC4CC(CC(C4)C2)C3)n1	19.7*	i	Kir21 conf inh=i;HEK293 ctr=i;CHO-K1 ctr=10.1*;KCNQ1 pot spec=-24.5;KCNQ2 pot confirm=59.1*;Kir2-1 sel=-34.1;KCNQ2 W236L MoA=i
O=C(CCN1CCC(c2ccc(Cl)s2)=N1)c1ccc(Cl)s1	0.07	i
COc1ccccc1C(=O)NNC1=C(C(=O)C(F)(F)F)CCC1	3.69	i
CCOC(=O)C(CC)(CC)/C(C)=N/NC(=O)CC#N	.	i
CNC(=O)COC(=O)c1cc(-c2ccco2)nc2ccccc12	.	i
N#C/C(=C\c1ccc(-c2cccc([N+](=O)[O-])c2)o1)C(=O)Nc1nc(-c2cccs2)cs1	6.77*	i	Kir21 conf inh=i;HEK293 ctr=i;CHO-K1 ctr=16.7*;KCNQ1 pot spec=-20.0;KCNQ2 pot confirm=-17.5;Kir2-1 sel=-38.2
COc1ccccc1N1CCN(C(=O)CCC(=O)N2CCN(c3ccc(F)cc3)CC2)CC1	1.26	i
O=C(NC(=S)Nc1ccc(C(F)(F)F)cc1)c1csnn1	21.2*	i	Kir21 conf inh=i;HEK293 ctr=398.0%*;CHO-K1 ctr=2.2*;KCNQ1 pot spec=-25.8;KCNQ2 pot confirm=69.4*;Kir2-1 sel=-22.6;KCNQ2 W236L MoA=i
O=[N+]([O-])c1cc(Br)c(Nc2ccccc2)c([N+](=O)[O-])c1	.	i
COC(=O)c1nc(NC(=S)NC(=O)c2cccs2)sc1C	5.79*	i	Kir21 conf inh=i;HEK293 ctr=140.5%*;CHO-K1 ctr=5.0*;KCNQ1 pot spec=-29.9;KCNQ2 pot confirm=-1.6;Kir2-1 sel=-36.8;KCNQ2 W236L MoA=i
CC(=O)/C(C#N)=C1\NC(=O)C(Cc2ccc(C)c(C)c2)S1 (configuration not stated)	7.18*	i	Kir21 conf inh=i;HEK293 ctr=i;CHO-K1 ctr=3.5*;KCNQ1 pot spec=-20.5;KCNQ2 pot confirm=-86.2;Kir2-1 sel=-29.1
Cc1ccc(C)c(N(CC(=O)NC2CCCCC2)C(=O)CNC(=O)c2ccco2)c1	0.68	i
CCCCCNC(=O)c1ccc2c(=O)n(CC3CCCO3)c(=S)[nH]c2c1 (configuration not stated)	0.82	i
CCOc1ccccc1CNC(=O)c1ccc(NC(=O)C2=C(C)OCCS2)cc1	1.33	i
Cc1ccc(OCc2cc(C(=O)N3CCN(CC(=O)NC(C)C)CC3)no2)cn1	.	i
CC(C)(C)OC(=O)NCCc1nnc(SCc2ccccc2)o1	.	i	Kir21 conf inh=45.0%*;HEK293 ctr=77.0%*
NS(=O)(=O)c1ccc(CCNCc2cc(Br)ccc2OCc2ccccc2F)cc1	.	i	Kir21 conf inh=64.5%*;HEK293 ctr=i
SMILES	KCNQ2 enhance	KCNQ2 inh	others
COc1ccc(-n2cccc2C=O)cc1	0.01	i
Cn1nc(C(F)(F)F)c2cc(NC(=O)OCc3ccc(C(C)(C)C)cc3)sc21	6.27*	i	Kir21 conf inh=i;HEK293 ctr=i;CHO-K1 ctr=38.1*;KCNQ1 pot spec=-7.0;KCNQ2 pot confirm=-15.5;Kir2-1 sel=-34.2
COc1cccc(-c2nc(N3CCN(C)CC3)c3ccccc3n2)c1O	.	i
COc1ccc(C(=O)CC(=O)c2ccccc2)cc1	0.38	i
CSc1n[nH]c(NCc2cccs2)n1	.	i
CC(=O)Nc1cc(C(F)(F)F)ccc1N1CCOCC1	0.43	i
CN(CC(=O)Nc1ccc(F)cc1)C(=O)COC(=O)CCN1C(=O)C2CC=CCC2C1=O (configuration not stated)	.	i
CC(=O)C1=C(C)NC(SCC(=O)c2ccc(Cl)cc2)=C(C#N)C1c1ccco1 (configuration not stated)	11.6*	i	Kir21 conf inh=i;HEK293 ctr=i;CHO-K1 ctr=-20.7;KCNQ1 pot spec=16.9*;KCNQ2 pot confirm=-23.8;Kir2-1 sel=-37.4
CN1/C(=C\C(=S)NC(=O)c2ccc([N+](=O)[O-])cc2)C(C)(C)c2ccccc21	.	i
O=C(Cc1ccc(Cl)c(Cl)c1)Nc1ccc2[nH]c(=O)[nH]c2c1	1.45	i
CC1CCCN(C(=O)c2nn(C)c3c2CSc2ccccc2-3)C1 (configuration not stated)	.	i
CCOC(=O)C1(CC2CCCCO2)CCN(Cc2cc3ccccc3[nH]2)CC1 (configuration not stated)	8.45*	i	CHO-K1 ctr=-28.8;KCNQ1 pot spec=-9.8;KCNQ2 pot confirm=-23.9;Kir2-1 sel=-59.6
Cc1cc2ccccc2nc1SCC(=O)NC1CCCC1	4.84	i
O=C(NC(=S)NCCO)c1sc2ccccc2c1Cl	.	i
Cc1ccc(OCCCCNC2CCCC(C)C2C)c(C)c1 (configuration not stated)	.	i	Kir21 conf inh=i;HEK293 ctr=i
COc1ccc(OCC(=O)N/N=C2\CCCc3ccccc32)cc1	.	i
Cc1cc(=O)[nH]c(SCC(=O)N2CCN(C(c3ccccc3)c3ccccc3)CC2)n1	10.3*	i	Kir21 conf inh=i;HEK293 ctr=i;CHO-K1 ctr=-2.2;KCNQ1 pot spec=9.2*;KCNQ2 pot confirm=5.0*;Kir2-1 sel=-25.6;KCNQ2 W236L MoA=i
OC(CNCC1CCCO1)Cn1c2ccccc2c2ccccc21 (configuration not stated)	.	i
COc1ccc(-c2nc(CN(C)C(C)c3ccon3)c(C)o2)c(C)c1C (configuration not stated)	.	i
CSc1ccc2c(c1)C(N1CCN(C)CC1)Cc1ccccc1S2 (configuration not stated)	-6.79	-6.79*!	Kir21 conf inh=39.5%*;HEK293 ctr=i
CCn1c(SCC(=O)OCc2ccccc2)nnc1-c1ccco1	.	i	Kir21 conf inh=i;HEK293 ctr=i

Compound activity as filed in PubChem.
